# Source: PubChem
# A selection: hits, their analogues and other compounds. The true share with any hit is near 3.5%.
# TEAD-YAP block: TEAD-YAP interaction inhibition. actives 1.4% (n = 640,000). HEK-TIYL cells, TEAD-Gal4/YAP UAS-luciferase luminescence. inhibition, % at 9.12 µM; in the data active = inhibition above about 32%
# FBW7 activator: human FBW7 E3 ligase activation, primary screen; Q969H0; AlphaScreen FBW7–phospho-cyclin E peptide binding, activator screen; normalized activity (activation), % at 26.1 µM; actives 0.13% (n = 650,000); AID 1259310; in the data active = normalized activity above about 1.9%;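 also: purified mutant Fbw7 with reduced substrate affinity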
# MITF primary: human MITF inhibition, primary screen | O75030 | AlphaScreen MITF homodimerization, bead proximity signal | inhibition, % at 2.6 µM | actives 0.91% (n = 650,000); in the data active = inhibition above about 50%
# GPR151 ag: activates the human receptor GPR151; AID 1508602; activation, % at 11.2 µM; actives 1% (n = 650,000); Q8TDV0; PathHunter beta-arrestin GPR151 cells, luminescence; in the data active = activation above about 4.9%
# Target sequence (Q8TDV0 whole entry, looked up): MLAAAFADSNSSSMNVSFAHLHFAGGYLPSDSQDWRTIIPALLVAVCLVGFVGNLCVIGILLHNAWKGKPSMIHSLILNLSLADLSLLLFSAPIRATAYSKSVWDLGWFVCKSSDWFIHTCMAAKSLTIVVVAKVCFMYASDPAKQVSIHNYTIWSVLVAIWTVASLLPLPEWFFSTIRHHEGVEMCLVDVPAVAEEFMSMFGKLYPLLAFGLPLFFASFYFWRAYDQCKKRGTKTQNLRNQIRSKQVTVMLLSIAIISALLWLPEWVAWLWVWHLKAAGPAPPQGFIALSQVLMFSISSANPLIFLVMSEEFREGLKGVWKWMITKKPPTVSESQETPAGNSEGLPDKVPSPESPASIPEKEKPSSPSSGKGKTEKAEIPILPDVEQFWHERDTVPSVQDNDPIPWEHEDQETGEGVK
# Numbers stand for hits; - = inactive; . = no result shown.
SMILES,TEAD-YAP block,FBW7 activator,MITF primary,GPR151 ag
O=C1NC(=O)N(c2ccc(Br)cc2)C(=O)/C1=C/c1ccc(O)cc1,-,-,-,-
COc1cc([C@@H]2c3cc4c(cc3[C@@H](O)[C@H]3COC(=O)[C@H]23)OCO4)cc(OC)c1O,-,-,-,-
O=C1NC(=S)N(c2ccc(F)cc2)C(=O)/C1=C/c1ccco1,-,-,63,-
CC[n+]1c(/C=C/N(C)c2ccccc2)sc2ccc(OC)cc21,79,-,-,-
CCOC(=O)C1(C#N)CC2c3ccccc3C1c1ccccc12 (configuration not stated),-,2.0,-,-
N#Cc1c(/N=C/c2c(O)n(Cc3ccco3)c(=O)[nH]c2=O)sc2c1CCCC2,-,-,53,-
COC1=CC23CCCN2CCc2cc4c(cc2C3C1O)OCO4 (configuration not stated),-,-,-,-
COc1ccc2cc(-c3nc4ccccc4[nH]3)c(=N)oc2c1,65.5,-,-,-
Cc1nn(Cc2ccccc2Cl)c(C)c1C(=O)O,-,-,-,-
CCN1CCN(Cc2ccc(OC)cc2OC)CC1,-,-,-,-
O=c1[nH]c(=S)n(Cc2ccco2)c(O)c1C=NCc1cccs1,-,-,-,-
CN1C(=O)[C@]23CC4=CC=C[C@H](O)[C@H]4N2C(=O)[C@@]1(CO)SS3,87.9,-,-,-
CCCCCCCC/C=C\CCCCCCCC(=O)Nc1ccccc1,.,.,-,-
CCOc1cc(C2C(C#N)=C(N)Oc3c2c(=O)oc2ccccc32)cc([N+](=O)[O-])c1OC(=O)c1cccs1 (configuration not stated),-,-,-,-
CN1CCN(C(=O)Cc2ccc(NC3=NC4CS(=O)(=O)CC4S3)cc2)CC1 (configuration not stated),-,2.6,-,-
Cc1[nH]c2c(C(C)C)cccc2c1CCN,91.0,-,-,-
CCCCC[C@H]1C(=O)O[C@H](C)[C@H](NC(=O)c2cccc(NC=O)c2O)C(=O)O[C@@H](C)[C@@H]1OC(=O)CC(C)C,51.8,-,-,-
CCOC(=O)C1C2NC(=S)N(c3ccc(Cl)cc3)C1(C)Oc1c(OC)cccc12 (configuration not stated),62,-,-,-
Cc1ccc(CN2CCN(Cc3ccc4c(c3)OCO4)CC2)cc1,-,-,-,-
Cn1ccnc1SCC(=O)Nc1ccc(C#N)c(Cl)c1,-,-,-,-
COC(=O)C(CC(C)C)NC(=O)C(Cl)(Cl)Cl (configuration not stated),-,-,-,-
CC1=CC(=O)NP(=O)(Oc2ccc3ccccc3c2)N1 (configuration not stated),-,1.9,-,-
O=C1NC(=S)N(c2ccccc2)C(=O)/C1=C\C=C\c1ccco1,-,-,75,-
CCN1C(=O)NC(=O)/C(=C\c2cn(CC(=O)NCc3ccco3)c3ccccc23)C1=O,-,-,-,-
CNC(=O)Oc1cc([N+](=O)[O-])cc2cccnc12,74.5,-,96.0,-
SMILES,TEAD-YAP block,FBW7 activator,MITF primary,GPR151 ag
COC(=O)C[C@@](O)(CCC(C)(C)O)C(=O)O[C@@H]1C(OC)=C[C@]23CCCN2CCc2cc4c(cc2[C@@H]13)OCO4,101.3,-,-,-
O=C(Cc1ccccc1)N1CCN(Cc2cccc(Cl)c2)CC1,-,-,-,-
Cc1cc(N(C)C)cc(C)[n+]1OC(=O)N(c1ccccc1)c1ccccc1,64.1,-,-,-
CC(NCc1ccc(F)cc1)C(O)c1ccccc1 (configuration not stated),-,-,-,-
CCn1nc(/C=C\c2ccccc2)nc2c(=O)n(C)c(=O)nc1-2,40.3,-,-,-
CCOC(=O)C1C2NC(=S)N(c3ccc(Cl)cc3)C1(C)Oc1ccc(OC)cc12 (configuration not stated),50,-,-,-
COc1cc([C@@H]2c3cc4c(cc3[C@H](OC(C)=O)[C@H]3COC(=O)[C@@H]23)OCO4)cc(OC)c1OC,52,-,-,-
CN(C)C(=S)SSC(=S)N(C)C,34.4,-,-,-
CCC(=O)OC1(c2ccccc2)CCN(C)C2CCCC21 (configuration not stated),-,-,-,-
O=C(Nc1cccc(C(F)(F)F)c1)c1cc(Cl)ccc1O,78,-,-,-
CC(C)C/C(=N/O)c1c[nH]c2ccccc12,-,-,-,-
CCN(CC)P1(=S)C(N(C)C)=Nc2ccccc21 (configuration not stated),-,-,-,-
COc1ccc(OC)c(C2NCCc3[nH]cnc32)c1 (configuration not stated),-,-,-,-
